The record followed here is PubChem BioAssay (NCI).

Some test systems named below: NCI-H23 lung; NCI-H322M lung; HOP-62 NSCLC; NCI-H460 lung; HOP-92 NSCLC; NCI-H522 lung; A549/ATCC NSCLC; 786-0 renal; COLO 205 colon; NCI-H226 lung.
What all share (test): NCI-60 one-dose screen, 48 h (100 = growth as untreated, 0 = no growth, -100 = all killed)
What all share (settings): 10 µM unless noted

The panel holds about 83,000 compounds, 20% with a hit somewhere; the sample as a whole holds those more often.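 In brief: 96-well plates, 48 h treatment, single concentration, percent growth endpoint.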 Unmarked numbers belong to inactive results. The source made the active and inactive calls. How the source made its calls: active means growth percent below 10; inactive means the rest.

As to `CC(=O)[O][Hg][c]1c(N)c(C)cc(C)c1F`, the growth in the experiment with NCI-H23 lung is 48.6%; in the experiment on NCI-H322M lung it was 85.1%; in the experiment on HOP-62 NSCLC, 59.5%; with NCI-H460 lung, 43.8%; in the experiment on HOP-92 NSCLC it was 12.1%; with NCI-H522 lung, -42.2% (active). Moreover, the growth was 84.7% with A549/ATCC NSCLC, -31.7% (active) in the experiment with 786-0 renal and -16.6% (active) with COLO 205 colon.

For the compound `CCN1C(=O)C(=C/C=C/c2ccccc2)C(=O)N(CC)C1=O`, the growth with NCI-H23 lung was 95.5%; with NCI-H322M lung, 104%; with HOP-62 NSCLC, 97.8%; in the experiment with NCI-H460 lung it was 77.8%; with HOP-92 NSCLC, 116%; with NCI-H522 lung, 73.3%. Moreover, the growth in the experiment on A549/ATCC NSCLC was 101%; in the experiment with 786-0 renal, 106%; in the experiment with COLO 205 colon, 93.8%.

In the case of `O=C(CC1(O)C(=O)Nc2ccc(Cl)cc21)c1ccc(C(=O)NCC2CCC3(CC2)OOC2(CCCCC2)OO3)cc1` (stereo not given), the growth in the experiment on NCI-H23 lung was 32.1%; in the experiment with NCI-H322M lung, 77.7%; in the experiment with HOP-62 NSCLC, -55.4% (active); with NCI-H460 lung, -55.4% (active); in the experiment on HOP-92 NSCLC, -70.3% (active); in the experiment with NCI-H522 lung, -1.69% (active). For the same compound, the growth in the experiment on A549/ATCC NSCLC is -55.4% (active); in the experiment on 786-0 renal it was -65.6% (active); in the experiment on COLO 205 colon, 1.29% (active).

For `Cc1cc(C)c(CBr)c(C)c1`, the growth with NCI-H23 lung was 100%; with NCI-H322M lung it was 92.4%; in the experiment with HOP-62 NSCLC, 104%; in the experiment with NCI-H460 lung, 109%; in the experiment with HOP-92 NSCLC it was 87.5%; with NCI-H522 lung, 90.2%. Further, the growth in the experiment with A549/ATCC NSCLC was 95.1%; in the experiment with 786-0 renal, 99.2%; in the experiment on COLO 205 colon, 107%.

With `CCCCCCCCOC(=O)CCN1CC1`, the growth with NCI-H23 lung is 111%; in the experiment with NCI-H322M lung, 107%; in the experiment on HOP-62 NSCLC, 124%; in the experiment on NCI-H460 lung, 115%; in the experiment on HOP-92 NSCLC it was 77%; with NCI-H522 lung it was 121%. The growth was 99.1% with A549/ATCC NSCLC, 107% in the experiment on 786-0 renal and 116% with COLO 205 colon.

As to `O=C1CCC2(O)[C@@H]3Cc4ccc(O)c5c4[C@]2(CCN3Cc2ccoc2)C1O5` (stereo not given in full), the growth in the experiment with NCI-H226 lung is 89.4%; with NCI-H322M lung, 110%; with HOP-62 NSCLC it was 106%; in the experiment with NCI-H460 lung, 103%; with HOP-92 NSCLC it was 100%; in the experiment on NCI-H522 lung, 95.4%. The growth with A549/ATCC NSCLC is 102%; in the experiment on 786-0 renal it was 103%; in the experiment on COLO 205 colon it was 105%.

As to `COC(C(=O)[C@@H](O)[C@@H](C)O)[C@@H]1Cc2cc3cc(O[C@H]4C[C@@H](O[C@H]5C[C@@H](O)[C@H](O)C(C)O5)[C@H](O)C(C)O4)c(C)c(O)c3c(O)c2C(=O)[C@H]1O[C@H]1C[C@@H](O[C@H]2C[C@@H](O[C@H]3C[C@@H](O)[C@@H](O)C(C)O3)[C@@H](O)C(C)O2)[C@H](O)C(C)O1` (stereo not given in full), the growth in the experiment with NCI-H226 lung was -22.2% (active); in the experiment on HOP-62 NSCLC, -4.46% (active); in the experiment with NCI-H460 lung, 7.75% (active); with HOP-92 NSCLC it was 13.3%; in the experiment on NCI-H522 lung, -23.7% (active); in the experiment with A549/ATCC NSCLC, 2.42% (active). In addition, the growth in the experiment with 786-0 renal was -1.51% (active); with COLO 205 colon, -43.3% (active).

Regarding `CC(=O)O[C@H]1C(=O)[C@@]2(C)[C@H]([C@H](OC(=O)c3ccccc3)[C@]3(O)C[C@H](OC(=O)[C@H](OC(=O)OCC4COC(C)(C)O4)[C@@H](NC(=O)c4ccccc4)c4ccccc4)C(C)=C1C3(C)C)[C@]1(OC(C)=O)CO[C@@H]1C[C@@H]2O` (stereo not given in full), the growth with NCI-H226 lung is 72.8%; in the experiment with HOP-62 NSCLC it was 48.1%; in the experiment with NCI-H460 lung, 13.1%; in the experiment on HOP-92 NSCLC it was 74%; with NCI-H522 lung, 38.7%; in the experiment on A549/ATCC NSCLC, 30%. Further, the growth in the experiment on 786-0 renal was 54.2%; in the experiment on COLO 205 colon, 7.19% (active).

Turning to `Cc1c(NS(=O)(=O)c2ccccc2)ccc([N+](=O)[O-])c1Cl`, the growth in the experiment on NCI-H226 lung is 62.7%; with NCI-H322M lung, 102%; with HOP-62 NSCLC it was 95.1%; in the experiment with NCI-H460 lung, 67%; in the experiment with HOP-92 NSCLC it was -9.14% (active); with NCI-H522 lung it was 55.7%. In addition, the growth was 58.6% with A549/ATCC NSCLC, 41.1% in the experiment on 786-0 renal and 109% in the experiment with COLO 205 colon.

Regarding `N#C[Se]CCN1C(=O)c2ccccc2C1=O`, the growth in the experiment with NCI-H226 lung was 36.3%; in the experiment with NCI-H322M lung it was 24.4%; with HOP-62 NSCLC, 26.4%; in the experiment with NCI-H460 lung, 15.8%; with HOP-92 NSCLC, -3.49% (active); in the experiment with NCI-H522 lung, 20.2%. In addition, the results for the growth in the experiment on A549/ATCC NSCLC, in the experiment on 786-0 renal and in the experiment on COLO 205 colon were 30.6%, 52% and 61.6%, respectively.

For the compound `CC12CCC3C(CCC4Cc5[nH]c6ccccc6c5CC43C)C1CCC2O` (stereo not given), the growth is 43% in the experiment on NCI-H322M lung; 62.8% in the experiment on HOP-62 NSCLC; 5.72% (active) in the experiment on NCI-H460 lung; 63.4% with HOP-92 NSCLC; 26.4% in the experiment on NCI-H522 lung; 41.5% in the experiment on A549/ATCC NSCLC. The growth in the experiment on 786-0 renal is 33.5%; in the experiment on COLO 205 colon it was 45%.

Consider `CC1CCCC(C[N+](C)(C)C)C1=O` (stereo not given), for which the growth was 95.4% in the experiment with NCI-H226 lung; 106% in the experiment on HOP-62 NSCLC; 117% in the experiment with NCI-H460 lung; 83.8% in the experiment on HOP-92 NSCLC; 98.7% with NCI-H522 lung; 104% with A549/ATCC NSCLC. In addition, the growth with 786-0 renal was 112%; in the experiment with COLO 205 colon, 118%.

Turning to `CN(C)CC(C(=O)Cc1ccccc1)c1ccccc1` (stereo not given), the growth was 125% with NCI-H226 lung; 102% in the experiment with NCI-H322M lung; 106% in the experiment on HOP-62 NSCLC; 102% in the experiment with NCI-H460 lung; 86.3% in the experiment on HOP-92 NSCLC; -81.3% (active) with NCI-H522 lung. Also, the growth with A549/ATCC NSCLC was 97.5%; in the experiment with 786-0 renal, 9.78% (active); with COLO 205 colon it was 5.72% (active).

On to `CCN(CC)c1ccc2c(c1)OC(N)=C(C#N)C2c1cc(OC)c2c(c1)OCO2` (stereo not given), for which the growth was 29% in the experiment with NCI-H226 lung; 47.1% in the experiment on NCI-H322M lung; 42% in the experiment with HOP-62 NSCLC; 3.22% (active) in the experiment with NCI-H460 lung; 38.2% in the experiment with HOP-92 NSCLC; -41.7% (active) in the experiment on NCI-H522 lung. In addition, the growth was 19.8% with A549/ATCC NSCLC, 15.5% with 786-0 renal and -42.8% (active) in the experiment with COLO 205 colon.

On to `CC(=O)O[C@H](C[C@H](C(C)C)N(C)C(=O)[C@@H](NC(=O)[C@H]1CCCCN1C)C(C)C)c1cccc(C(=O)N[C@@H](Cc2ccccc2)C[C@H](C)C(=O)O)n1`, for which the growth with NCI-H226 lung is 61.6%; in the experiment on NCI-H322M lung it was 40.7%; with HOP-62 NSCLC, 23%; in the experiment on NCI-H460 lung it was 4.27% (active); in the experiment on HOP-92 NSCLC, 54.5%; in the experiment on NCI-H522 lung, -12.7% (active). For the same compound, the figures for the growth in the experiment on A549/ATCC NSCLC, with 786-0 renal and in the experiment on COLO 205 colon were 8.55% (active), 13.6% and -64% (active), respectively.

With `C[Se]C(=O)c1ccccc1OC(C)=O`, the growth with NCI-H226 lung is 6.57% (active); with NCI-H322M lung, 91.4%; with HOP-62 NSCLC, 48.9%; in the experiment with NCI-H460 lung it was 37.5%; in the experiment on HOP-92 NSCLC, 38.4%; in the experiment with NCI-H522 lung, 63.8%. Moreover, the values for the growth in the experiment on A549/ATCC NSCLC, with 786-0 renal and with COLO 205 colon were 59.2%, 79.4% and 111%, respectively.

With `COC(=O)[C@@H](C)C[C@H](Cc1ccccc1)NC(=O)c1cccc([C@@H](C[C@H](C(C)C)N(C)C(=O)[C@@H](NC(=O)[C@H]2CCCCN2C)C(C)C)OC(C)=O)n1`, the growth with NCI-H226 lung is 68.1%; with NCI-H322M lung, 47.6%; with HOP-62 NSCLC it was 23.2%; in the experiment with NCI-H460 lung, 7.05% (active); in the experiment on HOP-92 NSCLC, 53.7%; in the experiment with NCI-H522 lung it was -22.2% (active). The growth in the experiment on A549/ATCC NSCLC was 14.2%; in the experiment on 786-0 renal it was 14.4%; with COLO 205 colon it was -54.5% (active).

Consider `O=NN1CCCc2cccc(O)c21`, for which the growth is 76.5% in the experiment with NCI-H226 lung; 41.8% in the experiment on NCI-H322M lung; 31.9% in the experiment on HOP-62 NSCLC; 4.79% (active) in the experiment on NCI-H460 lung; 71.6% in the experiment with HOP-92 NSCLC; -21.7% (active) in the experiment on NCI-H522 lung. Further, the growth is 37.6% in the experiment on A549/ATCC NSCLC, 27.2% with 786-0 renal and 94% with COLO 205 colon.

Regarding `O=C1C(N2CC2)=C(N2CC2)C(=O)C(N2CC2)=C1N1CC1`, the growth is -63.6% (active) in the experiment on NCI-H226 lung; 3.77% (active) with NCI-H322M lung; -17% (active) in the experiment with HOP-62 NSCLC; -30.9% (active) with NCI-H460 lung; 41.4% in the experiment on HOP-92 NSCLC; -53.3% (active) with NCI-H522 lung. Also, the growth in the experiment with A549/ATCC NSCLC was 6.45% (active); in the experiment with 786-0 renal it was -76.2% (active); in the experiment on COLO 205 colon, -100% (active).

Consider `Cc1ccc2c(C(C[N+](=O)[O-])c3cccs3)c(-c3ccccc3)[nH]c2c1` (stereo not given), for which the growth with NCI-H226 lung is 46.4%; in the experiment on NCI-H322M lung, 54.7%; in the experiment on HOP-62 NSCLC, 26.2%; with NCI-H460 lung, 11.3%; in the experiment on HOP-92 NSCLC, 25.5%; with NCI-H522 lung, -3.71% (active). Besides, the growth in the experiment on A549/ATCC NSCLC was 28.8%; in the experiment on 786-0 renal, 38.6%; with COLO 205 colon it was 6.75% (active).

For `Cn1cccc1C1CC(=O)N(CCC[Se]C#N)C1=O` (stereo not given), the growth in the experiment on NCI-H226 lung is -46.1% (active); in the experiment with NCI-H322M lung, 11.1%; in the experiment with HOP-62 NSCLC it was -75.7% (active); with NCI-H460 lung, -0.959% (active); with HOP-92 NSCLC, -40.8% (active); with NCI-H522 lung, 23.5%. Besides, the growth in the experiment on A549/ATCC NSCLC is -38.6% (active); with 786-0 renal, -73.2% (active); in the experiment with COLO 205 colon, 70.1%.
